Assay [1] in a line: qHTS of pediatric cancer cell lines to identify multiple opportunities for drug repurposing: Primary screen for MG 63 (6-TG R) cells (AID 1347105). Also: nearly all actives have a fitted effect of over 50% in size. Also: potency is read from the fitted curve at half-maximal effect. The method, boiled down:
(§1)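 Phenotypic viability qHTS, 48 h compound exposure, CellTiter-Glo luminescence read-out; multi-concentration dosing so that potency and efficacy derive directly from the primary screen's curves.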
A general note: qHTS replaces the single test concentration by a dilution series.

The nature of assay [2]: qHTS of pediatric cancer cell lines to identify multiple opportunities for drug repurposing: Primary screen for Rh30 cells (AID 1347107). Also: nearly all actives have a fitted effect of over 75% in size. Also: potency is read from the fitted curve at half-maximal effect. In short, it runs like this:
(§2)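 Cells (500-1,000/well) in growth media were settled 5 h at 37 degrees C, then given compounds for 48 h. Viability was read as CellTiter-Glo luminescence. Primary runs used MIPE at 11 points (0.78 nM-46 µM) and NPC at 8 points (0.59 nM-46 µM); follow-ups used 11 points.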

A short description of assay [3]: qHTS of pediatric cancer cell lines to identify multiple opportunities for drug repurposing: Primary screen for Rh41 cells (AID 1347108). Also: nearly all actives have a fitted effect of over 70% in size. Also: potency is read from the fitted curve at half-maximal effect. In short, it runs like this:
as §1

The nature of assay [4]: qHTS of pediatric cancer cell lines to identify multiple opportunities for drug repurposing: Confirmatory screen for NB1643 cells (AID 1347109). Also: nearly all actives have a fitted effect of over 45% in size. Also: potency is read from the fitted curve at half-maximal effect. The method, boiled down: as §2
Assay [5] can be described thus: qHTS of pediatric cancer cell lines to identify multiple opportunities for drug repurposing: Confirmatory screen for A673 cells (AID 1347110).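 Also: potency is read from the fitted curve at half-maximal effect; cells exposed to compound for 48 h before the viability read; nearly all actives have a fitted effect of over 65% in size.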 The method, boiled down:
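A673 cells at 500-1,000 cells/well were dosed 5 h after plating, in dilution series up to 46 uM final; primary runs used 8 or 11 points and confirmatory runs used 11 points. Viability was read by CellTiter-Glo luminescence after 48 h, against DMSO and 2.3 uM bortezomib controls.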

Assay [6] in a line: qHTS of pediatric cancer cell lines to identify multiple opportunities for drug repurposing: Confirmatory screen for SK-N-MC cells (AID 1347111).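 Also: potency is read from the fitted curve at half-maximal effect; cells exposed to compound for 48 h before the readout; nearly all actives have a fitted effect of over 70% in size.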 In short, it runs like this:
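Metabolically active cells were quantified by ATP-dependent luminescence (CellTiter-Glo, 15 min at room temperature) following 48 h treatment. Cells had been plated at 500-1,000 per well and settled for 5 h beforehand.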

A short description of assay [7]: qHTS of pediatric cancer cell lines to identify multiple opportunities for drug repurposing: Confirmatory screen for BT-12 cells (AID 1347112). Also: nearly all actives have a fitted effect of over 55% in size. Also: potency is read from the fitted curve at half-maximal effect. The method, boiled down: as §2
A short description of assay [8]: qHTS of pediatric cancer cell lines to identify multiple opportunities for drug repurposing: Confirmatory screen for DAOY cells (AID 1347114). Also: nearly all actives have a fitted effect of over 65% in size. Also: potency is read from the fitted curve at half-maximal effect. In short, it runs like this:
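Viability measured as metabolically active cells via CellTiter-Glo luminescence following 48 hours of compound exposure, 11-point dilutions in confirmatory testing. 500-1,000 cells/well plated 5 hours before dosing; controls were DMSO and 2.3 µM bortezomib.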

Assay [9] is described as follows: qHTS of pediatric cancer cell lines to identify multiple opportunities for drug repurposing: Confirmatory screen for LAN-5 cells (AID 1347113). Also: nearly all actives have a fitted effect of over 65% in size. Also: potency is read from the fitted curve at half-maximal effect. The method, boiled down: as §2
Assay [10] in a line: qHTS of pediatric cancer cell lines to identify multiple opportunities for drug repurposing: Primary screen for control Hh wild type fibroblast cells (AID 1347106).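 Also: series mostly up to about 46 µM; a drop in luminescence marks cytotoxicity and a rise apparent proliferation; nearly all actives have a fitted effect of over 55% in size.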 In short, it runs like this:
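Viability after 48 h compound treatment at 37C, 500-1,000 cells/well, read as ATP luminescence with CellTiter-Glo. Primary screens used 11-point (MIPE, 0.78 nM-46 µM) or 8-point (NPC, 0.59 nM-46 µM) final concentrations; follow-up screens used 11-point dilutions.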

Each structure is given as a SMILES string. Records with an inconclusive call do not appear. Active and inactive are the calls of the source. Calls follow the shape of the dose curve; as a rule, active = well fitted curve in the direction sought with a large enough effect; inconclusive = small, poorly fitted or top-dose-only effect, or another doubt; inactive = no such curve, though single readings can be large; an effect the other way counts as inactive or inconclusive.

For the compound `NC(=O)c1c(OCc2c(F)cc(Br)cc2F)nsc1NC(=O)NCCCCN1CCCC1`, the Potency in [1] is 5900 nM (active); in assay [2] it was 20900 nM (active); in assay [3], 18700 nM (active).
Turning to `CC(C)(C)OC(=O)Nc1ccc(-c2cc(C(=O)NCCCCCCC(=O)NO)no2)cc1`, in assay [1], the Potency entry was “inactive”. The Potency in assay [2] was 7430 nM (active); in assay [3], 3720 nM (active); in [4], 1170 nM (active); in [5], 2330 nM (active); in assay [6], 32.9 nM (active); in assay [7], 18500 nM (active).
On to `O=C(c1ccc(Nc2nccc(-c3cc4ccccc4s3)n2)cc1)N1CCC(N2CCCC2)CC1`, for which the Potency in assay [1] is 18700 nM (active); in assay [2], 23500 nM (active); in assay [3], 18700 nM (active).
As for `Cc1ccc(C(=O)Nc2ccc(CN3CCN(C)CC3)c(C(F)(F)F)c2)cc1C#Cc1cnc2cccnn12`, the Potency in assay [1] is 7430 nM (active); in [2], 14800 nM (active); in assay [3], 9350 nM (active); in assay [5], 4650 nM (active); in assay [6], 3.3 nM (active); in assay [7], 8270 nM (active). In [8], the Potency was 8270 nM (active).
For `Cc1cc(Nc2cc(NC(=O)c3c(Cl)cccc3Cl)ccn2)nc(N)n1`, the Potency in assay [1] was 11800 nM (active); in assay [4] it was 5850 nM (active); in [5], 603 nM (active); in [6], 657 nM (active); in [7], 1310 nM (active); in assay [9], 9270 nM (active). Also, in assay [2], the Potency entry was “inactive”.
As for `CC1(C)O[C@@H]2C[C@@H]3[C@H]4C[C@@H](F)C5=CC(=O)C=C[C@]5(C)[C@@]4(F)[C@@H](O)C[C@]3(C)[C@]2(C(=O)CO)O1`, the Potency result in assay [1] and in assay [10] was “inactive” throughout. For the same compound, the Potency in [5] was 92.8 nM (active); in [6], 293 nM (active); in assay [7], 73.7 nM (active); in [8], 737 nM (active).
On to `Cc1c(NC(=O)OC[C@@H]2COCCN2)cn2ncnc(Nc3ccc4c(cnn4Cc4cccc(F)c4)c3)c12`, for which the Potency in assay [1] is 187 nM (active); in assay [5] it was 18500 nM (active); in [7], 26100 nM (active); in assay [8], 20800 nM (active). The Potency entry in [10] and in assay [4] was “inactive” throughout.
In the case of `C#Cc1cccc(Nc2ncnc3cc(OC)c(OCCCCCCC(=O)NO)cc23)c1`, the Potency was 118 nM (active) in [1]; 11800 nM (active) in assay [2]; 372 nM (active) in [3]; 955 nM (active) in [4]; 2400 nM (active) in assay [5]; 603 nM (active) in assay [6]. In addition, the Potency in assay [7] was 5370 nM (active); in assay [9], 676 nM (active); in [8], 2140 nM (active).
As for `Cn1cncc1[C@@](N)(c1ccc(Cl)cc1)c1ccc2c(c1)c(-c1cccc(Cl)c1)cc(=O)n2C`, the Potency was 23500 nM (active) in [1], 14800 nM (active) in assay [2] and 14800 nM (active) in assay [3].
For the compound `COc1cc(OC2CCN(C)CC2)ccc1Nc1ncc2c(n1)n(C1CCCC1)c(=O)n2C`, the Potency in [1] is 23500 nM (active); in [2] it was 20900 nM (active); in [3], 18700 nM (active).
Consider `CC[C@@H]1C(=O)N(C)c2cnc(Nc3ccc(C(=O)NC4CCC(N5CCN(CC6CC6)CC5)CC4)cc3OC)nc2N1C(C)C` (stereo partly specified), for which the values for the Potency in [1], in assay [2] and in assay [3] were 11800 nM (active), 16600 nM (active) and 2350 nM (active), respectively. Also, the Potency entry in [4], in [7], in assay [9] and in [8] was “inactive” each time.
On to `CCc1c2c(nc3ccc(O)cc13)-c1cc3c(c(=O)n1C2)COC(=O)[C@]3(O)CC`, for which the Potency in [1] is 18.7 nM (active); in [2] it was 132 nM (active); in assay [3], 235 nM (active); in [5] it was 65.7 nM (active); in [7], 2610 nM (active).
Consider `CCS(=O)(=O)c1cccc(-c2cc(C(=O)NC3CCN(C)CC3)c(C)c3[nH]c4ncc(C)cc4c23)c1`, for which the Potency is 14800 nM (active) in [1]; 1320 nM (active) in [3]; 414 nM (active) in [4]; 928 nM (active) in assay [5]; 117 nM (active) in [6]; 4650 nM (active) in assay [7]. For the same compound, the values for the Potency in assay [9] and in assay [8] were 1170 nM (active) and 16500 nM (active), respectively.
For the compound `O=C(C=Cc1cccc(S(=O)(=O)Nc2ccccc2)c1)NO`, the Potency in assay [1] was 6790 nM (active); in [3], 6790 nM (active); in assay [4] it was 1350 nM (active); in assay [5] it was 6030 nM (active); in assay [6], 1510 nM (active); in assay [7] it was 38000 nM (active). The Potency was 1700 nM (active) in assay [9] and 19100 nM (active) in [8].
For the compound `CC(=O)c1c(C)c2cnc(Nc3ccc(N4CCNCC4)cn3)nc2n(C2CCCC2)c1=O`, the Potency result in [10] was “inactive”.
For `N#CCNC(=O)c1ccc(-c2ccnc(Nc3ccc(N4CCOCC4)cc3)n2)cc1`, the Potency in assay [1] and in assay [3] was 18700 nM (active) throughout.
Consider `COc1cc(C(=O)N2CCC(N3CCN(C)CC3)CC2)ccc1Nc1ncc2c(n1)N(C)c1ccccc1C(=O)N2C`, for which the Potency in [1] and in assay [3] was 9350 nM (active) throughout.
As to `C[C@@H](Oc1cc(-n2cnc3ccc(CN4CCN(C)CC4)cc32)sc1C(N)=O)c1ccccc1C(F)(F)F`, the Potency entry in [1] and in [3] was “inactive” throughout. Further, the Potency in assay [4] was 42700 nM (active); in assay [5] it was 117 nM (active); in assay [6] it was 53.7 nM (active); in assay [7], 47900 nM (active); in [9], 10700 nM (active).
With `Cn1cc(-c2[nH]c3cc(NC(=O)[C@H](N)C4CCCCC4)cc4c3c2C=NNC4=O)cn1`, the Potency entry in assay [10] was “inactive”.
Regarding `Cc1nc(N)ncc1-c1nc(N2CCOCC2)c2sc(C(C)(C)O)cc2n1`, the Potency is 296 nM (active) in assay [1]; 1870 nM (active) in assay [3]; 1650 nM (active) in assay [4]; 2330 nM (active) in [5]; 293 nM (active) in assay [6]; 1470 nM (active) in assay [9].
Consider `CC[C@@]1(O)C(=O)OCc2c1cc1n(c2=O)Cc2cc3cc(O)ccc3nc2-1`, for which the Potency in assay [1] was 93.5 nM (active); in [3], 469 nM (active); in assay [4], 73.7 nM (active); in assay [5], 46.5 nM (active); in assay [6], 13.1 nM (active); in assay [7] it was 827 nM (active). Further, the Potency is 41.4 nM (active) in assay [9] and 657 nM (active) in assay [8].
On to `COc1cccc(-c2ccc(NC(=O)C3=C(C(=O)O)CCC3)c(F)c2)c1`, for which the Potency result in assay [10], in [2], in [7], in [9] and in [8] was “inactive” in each case. In addition, the Potency in [6] was 2930 nM (active).
With `O=C(Cc1ccc(-c2ccc(OCCN3CCOCC3)cc2)cn1)NCc1ccccc1`, the Potency is 23.5 nM (active) in assay [1]; 29.6 nM (active) in assay [3]; 131 nM (active) in assay [5]; 147 nM (active) in assay [6]; 147 nM (active) in assay [9]; 117 nM (active) in assay [8].
For `Nc1ccc(C(=O)c2cc3c(ccc4ccccc43)[nH]2)cc1`, the Potency result in assay [10] and in [2] was “inactive” in each case. Also, the Potency in assay [3] was 4690 nM (active).
On to `C[C@@H]1CN(CC(=O)Nc2ccc3c(c2)Cc2cccc(-c4cc(=O)cc(N5CCOCC5)o4)c2S3)C[C@H](C)O1`, for which the Potency result in assay [10] was “inactive”.
On to `COc1cc2c(Nc3ccc(NC(=O)c4ccccc4)cc3)ncnc2cc1OCCCN1CCOCC1`, for which the Potency entry in [10] and in [2] was “inactive” each time.
Consider `CC(C)c1nn(-c2c(Cl)cccc2Cl)c2nc(Cc3ccc(OCCO)cc3)[nH]c(=O)c12`, for which the Potency result in assay [10], in assay [2] and in assay [4] was “inactive” in each case. The Potency in assay [3] is 372 nM (active); in [5], 131 nM (active); in [6] it was 117 nM (active); in [7] it was 82.7 nM (active); in assay [9], 41.4 nM (active); in [8] it was 208 nM (active).

For the origin of these results see PubChem BioAssay (NCATS).
